# Results reported in PubChem BioAssay AID540317 (National Center for Advancing Translational Sciences (NCATS), 2011).
# In all, about 390,000 compounds went through this assay and about 2,200 (0.56%) were called active. Entries that show only a call come without a potency. Not shown: some 3% with an inconclusive outcome. Calls come from the whole dose curve; as a rule, active = well fitted inhibition curve with a large enough effect; inconclusive = small, poorly fitted or top-dose-only effect; inactive = no such curve, though single readings can be large or run the other way. The sample as a whole holds a higher share of actives than the screen did.
# Biological target: Chromobox protein homolog 1 (Homo sapiens) (UniProt P83916)
# Sequence (P83916 whole entry, looked up): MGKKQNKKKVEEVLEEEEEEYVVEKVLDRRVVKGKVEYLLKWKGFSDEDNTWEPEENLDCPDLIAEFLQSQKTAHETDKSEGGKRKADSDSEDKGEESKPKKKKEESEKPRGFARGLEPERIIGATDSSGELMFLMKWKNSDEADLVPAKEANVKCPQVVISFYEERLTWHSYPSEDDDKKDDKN
# Assay: HTS for Inhibitors of HP1-beta Chromodomain Interactions with Methylated Histone Tails; note: nearly all actives have a fitted effect of over 70% in size
# Details: AlphaScreen HP1-beta / biotin-H3K9me3 peptide binding; series mostly up to 114 µM
# Description: As our understanding of epigenetics expands, it is becoming clear that players in this field are potential targets for drug development. This area of epigenetic therapy has established applications for the treatment of cancer and neurological diseases. We have been involved in this field for a number of years and have performed high-throughput screens to identify the first small molecule inhibitors of protein methyltransferases. These methyltransferases target multiple substrates, and thus regulate many arms of an epigenetic pathway. The methylation of different substrates often generates docking sites for effector proteins that harbor binding domains (chromo, tudor, PHD, MBT and ANK repeats). It has been proposed that the binding sites generated for different proteins by these post-translational modifcations mediate downstream effects on chromatin. Consistent with this theory, di- and tri-methylation of histone H3K9 facilitates the binding of heterochromatin protein HP1. The HP1 protein harbors a chromodomain that is responsible for the methyl-dependent interaction between HP1 and lysine 9 of histone H3. HP1 was first described in flies as a heterochromatin associated protein that can regulate gene silencing. It harbors a chromodomain that binds H3K9me3. In addition, it harbors a chromoshadow domain that interacts with a large number of proteins that are involved in heterochromatin formation and gene repression. There are three highly related HP1 isoforms. All three variants are associated with pericentric heterochromatin and it is not clear whether they have specific or redundant functions. MPP8 is also involved in the repression of gene in euchromatic regions (unpublished data) and like HP1 its chromodomain binds H3K9me3. MPP8 harbors an ankyrin repeat region that is likely involved in binding and recruiting interacting proteins with transcriptional repressive function, much like the chromoshadow domain of HP1 does. We hypothesize that by inhibiting specific protein-protein interactions we will be able to develop compounds that block a single arm of an epigenetic pathway. The specificity attained by blocking a single protein-protein interaction will be far greater than that attained by blocking the enzyme that regulates one of many interactions. Low-affinity protein-protein interactions (Kd in the single- to double-digit micromolar range) such as those discussed here have been very difficult to assay by traditional techniques such as fluorescence polarization or fluorescence resonance energy transfer. We have developed a sensitive chemiluminescence-based assay (Quinn, et al. 2009), which serves as the starting point for this project. The following is a validation assay to identify lead compounds that can block methyl-dependent protein-protein interactions (specifically HP1-beta), which can be used as probes to analyze these methyl-driven interactions and perhaps even developed into targeted epigenetic therapies. NIH Chemical Genomics Center [NCGC] NIH Molecular Libraries Probe Centers Network [MLPCN] MLPCN Grant: DA031087 Assay Submitter (PI): Mark Bedford, University of Texas, Medical Anderson Cancer Center, TX
# To each well, 2 uL of HP1-beta protein (final 50 nM) and 1 uL biotinylated histone peptide trimethylated at Lys9 [b-H3(1-18)K9me3] (final 50 nM) was added in 1x PBS buffer, pH 7.4, containing 0.01% Tween-20 using a nanoliter dispenser. Formation of a protein-peptide complex proceeded at room temperature for 30 min. A Kalypsys pin-tool was employed to transfer 23 nL of library compound solution in DMSO to each well. Aurintricarboxylic acid (ATA) was used as an intraplate control with a 12-point titration in duplicate. Following a 30 min incubation of the protein-peptide complex with compounds at room temperature, a mixture of 40 ug/mL each streptavidin-coated donor and nickel chelate acceptor AlphaScreen beads (final 10 ug/mL) was added in a 1 uL dispense for a final volume of 4 uL. […]
# Potency is the fitted concentration of half-maximal effect.
row,SMILES,Potency
1,COc1ccc(C2/C=C\CN(Cc3ccco3)C(C)C(=O)N2Cc2ccc(F)cc2)cc1 (stereo unspecified),inactive
2,COc1ccc(-c2cccc(NS(=O)(=O)c3cc(C)c(OC)c(C)c3C)c2)nn1,inactive
3,CCOc1ccc(S(=O)(=O)N2CCN(C(=S)NCC3CCCO3)CC2)cc1 (stereo unspecified),inactive
4,Cc1nn(C)cc1/C=C1\CCC/C(=C\c2cn(C)nc2C)C1=O,inactive
5,CC1CCN(C(=O)c2ccc3c(c2)NC(=O)CN3)CC1,inactive
6,COc1ccc(C2CC(=O)N(Cc3ccccc3C)c3c2c(C)nn3-c2nc(C)cc(C)n2)c(OC)c1 (stereo unspecified),inactive
7,CCOc1ccc(NC(=O)CCc2c(C)nn(-c3ccc(N4CCCC4)nn3)c2C)cc1,inactive
8,CCS(=O)(=O)c1cc([N+](=O)[O-])c(Sc2ccccc2N)s1,39.8 µM (active)
9,CSC1=N/C(=C\C=C\c2cccs2)C(=O)S1,28.2 µM (active)
10,COC(=O)c1ccccc1NS(=O)(=O)c1ccc2c(c1)CCCN2C(C)=O,inactive
11,COC(=O)c1cc(NC(=O)CCS(=O)(=O)c2cc(Br)cc3c2N(C(=O)C2CC2)CC3)cc(C(=O)OC)c1,inactive
12,Cc1ccccc1CSc1nc(-c2ccccc2)nc2c1Cc1c(CO)cnc(C)c1O2,inactive
13,COc1ccc(OC)c(-n2nnc(-c3nc(-c4cc(OC)c(OC)c(OC)c4)no3)c2C)c1,inactive
14,Cn1nnc(NC(=S)NC(=O)c2ccccc2)n1,70.8 µM (active)
15,C=CS(=O)c1sc(Cl)c(N2CCOCC2)c1[N+](=O)[O-] (stereo unspecified),44.7 µM (active)
16,CCc1c(C)sc(NC(=O)C2c3ccccc3Oc3ccccc32)c1C(=O)OC(C)C,inactive
17,Cn1nnc2c(N3CCN(c4ccccc4)CC3)ncnc21,inactive
18,C=C1CCN(Cc2ccc(OC)cc2)S(=O)(=O)c2ccccc21,inactive
19,O=C(NCc1ccc2c(c1)CCN2C(=O)c1ccccc1)Nc1cc(F)ccc1F,inactive
20,CCOc1ccc(S(=O)(=O)NCCC(=O)NCC2CCCO2)cc1 (stereo unspecified),inactive
21,CN(C)c1ccc(C(CC(=O)O)C(=O)O)cc1 (stereo unspecified),inactive

row,SMILES,Potency
1,CN(C)c1ccc(S(=O)(=O)NCC(=O)NCC2CCCCC2)cc1[N+](=O)[O-],inactive
2,COc1ccc(-c2nc3c4ccccc4n(CC(=O)Nc4ccc(C(C)=O)cc4)c(=O)n3n2)cc1,inactive
3,CC(=O)N(C1=C(Cl)C(=O)c2ccccc2C1=O)c1ccc(C(=O)O)cc1,7.94 µM (active)
4,CCN1/C(=C\c2ccc3ccccc3[n+]2CC)Sc2cc(C)ccc21,inactive
5,Cc1cc(F)ccc1NC(=S)NCCc1ccccc1,inactive
6,COc1ccc(CCC(=O)NCCc2csc(-c3ccc(Cl)cc3)n2)cc1,inactive
7,CCCn1c2ccccc2c2cnn(CC(=O)N(C)c3ccccc3CC)c(=O)c21,inactive
8,COc1ccc(-c2nc(=N)sn2-c2ccccc2)cc1,14.1 µM (active)
9,CCOC(=O)C1Nc2ccc(C(F)(F)F)cc2C2C=CCC12 (stereo unspecified),inactive
10,CCN(C(=O)CSc1nnc(C)n2c1cc1occc12)c1ccccc1,inactive
11,Cc1cc(C)cc(C(=O)N2CCN=C2SCc2ccc([N+](=O)[O-])cc2)c1,inactive
12,CCn1c(SCC(=O)NC2CC2)nnc1-c1ccncc1,inactive
13,COC(=O)C1=C(C)N(c2ccc(C)cc2)/C(=C/c2ccc(O)cc2)C1=O,inactive
14,CCC(C)N1C(=O)S/C(=C/c2ccc(Sc3nc4ccccc4[nH]3)o2)C1=O (stereo unspecified),inactive
15,CCCN1CCN(CCCNC(=O)Cn2nc(CC)n3c(cc4occc43)c2=O)CC1,inactive
16,Cc1cccc(C)c1Nc1c(-c2ccccc2O)nc2ncccn12,inactive
17,COc1ccc(CCNC(=O)c2ccc(CSCc3ccc(C)cc3)o2)cc1OC,inactive
18,Cc1ccccc1CNC(=O)c1cccc(NC(=O)c2nsc3ccccc23)c1,inactive
19,Cc1ccc(NC(=O)NC(C)c2c(-n3cccc3)sc(C)c2C)c(C)c1 (stereo unspecified),inactive
20,C/C=C(\C)C(=O)N1CC2(CC(c3cccc(NC(=O)CCCCC)c3)=NO2)C[C@@H]1C(N)=O (stereo partly specified),inactive
21,COc1ccc(-c2nn3c(-c4ccc(OC)cc4)nnc3c3ccccc23)cc1,inactive

row,SMILES,Potency
1,Cc1ccc(Cl)cc1NC(=O)CN1CCN(S(=O)(=O)N2CCOCC2)CC1,inactive
2,Cc1ccc(NC(=O)c2ccc3[nH]c(C)cc(=O)c3c2)c(C)c1,inactive
3,Cc1ccc(CN2COc3cc(C)c4c(oc(=O)c5ccccc54)c3C2)cc1,inactive
4,COc1ccc2c(c1)c(=Cc1ccc(N(C)C)cc1)c1cc(-c3ccccc3)[n+](C)n12,39.8 µM (active)
5,COc1ccc(OCc2n[nH]c(=S)n2N)cc1,10 µM (active)
6,O=C(NCC1CC1)C1(C(F)(F)F)C/C(=C\CCO)CCCO1 (stereo unspecified),inactive
7,Fc1ccc(C(Nc2ccc(Cl)c(C(F)(F)F)c2)c2nnc(-c3ccccc3)o2)cc1 (stereo unspecified),inactive
8,CC(Sc1oc(-c2ccco2)nc1S(=O)(=O)c1ccc(Br)cc1)c1ccccc1 (stereo unspecified),inactive
9,CCOC(=O)C1=C(c2ccc(OC)cc2)C(=O)c2ccccc2C1=O,31.6 µM (active)
10,COc1cc(OC)c2c(c1C(CCN1CCCCC1)c1ccc(N(C)C)cc1)OC(=O)CC2c1ccc(N(C)C)cc1 (stereo unspecified),inactive
11,COc1ccc(C(=O)Nc2nonc2-c2ccc(OC)c(OC)c2)cc1Cl,inactive
12,CN(C)c1ccc(/C=C/C(=O)c2ccc(C(C)(C)C)cc2)cc1[N+](=O)[O-],31.6 µM (active)
13,CCN(CC)S(=O)(=O)c1cccc(-c2n[nH]c(=S)n2/N=C/c2ccc(C(=O)OC)cc2)c1,50.1 µM (active)
14,CCN(CC)c1ccc(NC(=O)CN2CCN(c3ccccn3)CC2)cc1,inactive
15,Cc1ccc2nc(COc3cccc(NC(=O)c4cccc(Cl)c4)c3)cc(=O)n2c1,inactive
16,O=C(CCNC(=O)c1ccc([N+](=O)[O-])cc1)NC1CCCCC1,inactive
17,CN(C)c1ccc(CSc2ccccc2)cc1,39.8 µM (active)
18,COc1ccc(-c2nc3scc(CCNS(=O)(=O)c4cc(F)ccc4OC)n3n2)cc1OC,inactive
19,O=C(Cn1ncn2nc(-c3cccs3)cc2c1=O)NCc1cccc(Br)c1,inactive
